Active and inactive are the calls of the source. How the source made its calls: active means hit-call score of the fitted dose curve at least 0.9, where 1 is the maximum; inactive means score below 0.9.
Experiments:
Conditions in all cases: mRNA level, 48 h; actives raise or lower the signal
[1] = read-out: Glutathione S-Transferase (GSTA2), GSTA2 (gene 2939); assay: LTEA_HepaRG_GSTA2: Life Technologies and Expression Analysis (LTEA) Assay for Glutathione S-Transferase (GSTA2) using HepaRG (AID 2283497)
Outline: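 qRT-PCR readout of GSTA2 transcript, normalized to three housekeeping genes, fitted bidirectionally against 0.5% DMSO baseline. Differentiated HepaRG cells received compound for 48 h at 8 concentrations (top 100 uM, half-log steps).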

[2] = read-out: Glutamate-cysteine ligase catalytic (GCLC), GCLC (gene 2729); assay: LTEA_HepaRG_GCLC: Life Technologies and Expression Analysis (LTEA) Assay for Glutamate-cysteine ligase catalytic (GCLC) using HepaRG (AID 2283498)
Outline: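 HepaRG, 48 h exposure, 8-pt half-log series from 100 uM, 0.5% DMSO vehicle; TaqMan qRT-PCR for GCLC mRNA, housekeeping-normalized; bidirectional curve fit vs DMSO baseline.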

[3] = read-out: growth arrest and DNA damage 45 (GADD45G), GADD45G (gene 10912); assay: LTEA_HepaRG_GADD45G: Life Technologies and Expression Analysis (LTEA) Assay for growth arrest and DNA damage 45 (GADD45G) using HepaRG (AID 2283499)
Outline: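 Gain or loss of GADD45G mRNA, quantified by TaqMan qRT-PCR against three housekeeping genes, is fitted in both directions relative to 0.5% DMSO. Human HepaRG cultures receive test chemical for 48 h at up to 100 uM.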

[4] = read-out: Glutamate-cysteine ligase regulatory (GCLM), GCLM (gene 2730); assay: LTEA_HepaRG_GCLM: Life Technologies and Expression Analysis (LTEA) Assay for Glutamate-cysteine ligase regulatory (GCLM) using HepaRG (AID 2283500)
Outline: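 HepaRG, 48 h dosing, 100 uM top, half-log x8, 0.5% DMSO vehicle. Readout: GCLM mRNA by TaqMan qRT-PCR, housekeeping-normalized (ACTB/GAPDH/POLR2A). Curves fit bidirectionally vs DMSO baseline.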

[5] = read-out: Heat shock 70 kDa protein 1 (HSPA1A), gene 3303; assay: LTEA_HepaRG_HSPA1A: Life Technologies and Expression Analysis (LTEA) Assay for Heat shock 70 kDa protein 1 (HSPA1A) using HepaRG (AID 2283502)
Outline: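 HepaRG, 48 h exposure, 8-pt half-log CRC from 100 uM in 0.5% DMSO, duplicates. Readout: TaqMan qRT-PCR of HSPA1A mRNA, housekeeping-normalized (ACTB/GAPDH/POLR2A). Bidirectional fit vs 0.5% DMSO baseline.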

[6] = read-out: Hypoxia-inducible factor 1-alpha (Homo sapiens) (UniProt Q16665); assay: LTEA_HepaRG_HIF1A: Life Technologies and Expression Analysis (LTEA) Assay for Hypoxia-inducible factor 1 (HIF1A) Trancription factor using HepaRG (AID 2283503)
Outline: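 Gain- or loss-of-signal HIF1A mRNA changes are fitted against a DMSO baseline. HepaRG cultures receive eight concentrations, highest 100 uM, for 48 h in serum-free induction medium with 0.5% DMSO.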

[7] = read-out: 3-Hydroxy-3-Methylglutaryl-CoA Synthase 2 (HMGCS2), HMGCS2 (gene 3158); assay: LTEA_HepaRG_HMGCS2: Life Technologies and Expression Analysis (LTEA) Assay for 3-Hydroxy-3-Methylglutaryl-CoA Synthase 2 (HMGCS2) using HepaRG (AID 2283504)
Outline: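 HepaRG, plated 48 h then switched to serum-free induction media; cmpd 8-pt, max 100 uM, 1/2-log, 0.5% DMSO, n=2, 48 h. HMGCS2 mRNA by Fluidigm TaqMan qRT-PCR, ACTB/GAPDH/POLR2A norm; bidirectional fit vs DMSO.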

[8] = read-out: HGF (gene 3082); assay: LTEA_HepaRG_HGF: Life Technologies and Expression Analysis (LTEA) Assay for Hepatocyte Growth Facto (HGF) using HepaRG (AID 2283505)
Outline: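 Read-out is HGF transcript level by qRT-PCR, normalized to three housekeeping genes, fitted bidirectionally against 0.5% DMSO vehicle. Human HepaRG cells received test chemicals for 48 h at up to 100 uM.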

[9] = read-out: Insulin Like Growth Factor 1 (IGF1), IGF1 (gene 3479); assay: LTEA_HepaRG_IGF1: Life Technologies and Expression Analysis (LTEA) Assay for Insulin Like Growth Factor 1 (IGF1) using HepaRG (AID 2283506)
Outline: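 qRT-PCR readout of IGF1 mRNA, normalized to three housekeeping genes, after 48 h chemical exposure of HepaRG cells. Concentrations: 8-point half-log series, top 100 uM, 0.5% DMSO vehicle. Gain or loss fitted against DMSO baseline.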

[10] = read-out: Intercellular Adhesion Molecule 1 (ICAM1), ICAM1 (gene 3383); assay: LTEA_HepaRG_ICAM1: Life Technologies and Expression Analysis (LTEA) Assay for Intercellular Adhesion Molecule 1 (ICAM1) using HepaRG (AID 2283507)
Outline: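 Readout is qRT-PCR mRNA level, normalized to three housekeeping genes and fitted bidirectionally against 0.5% DMSO vehicle. Human HepaRG cultures received compound for 48 h, top concentration 100 uM with half-log dilutions.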

[11] = read-out: Insulin-like growth factor-binding protein 1 (IGFBP1), IGFBP1 (gene 3484); assay: LTEA_HepaRG_IGFBP1: Life Technologies and Expression Analysis (LTEA) Assay for Insulin-like growth factor-binding protein 1 (IGFBP1) using HepaRG (AID 2283508)
Outline: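 Thawed HepaRG cells are plated for 48 h, switched to serum-free induction medium, then dosed in duplicate for another 48 h (100 uM top, half-log steps). Lysates in RLT go to qRT-PCR, and gain or loss of signal is fitted relative to vehicle.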

[12] = read-out: Interleukin 6 (IL6), IL6 (gene 3569); assay: LTEA_HepaRG_IL6: Life Technologies and Expression Analysis (LTEA) Assay for Interleukin 6 (IL6) using HepaRG (AID 2283509)
Outline: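 qRT-PCR read-out of IL6 transcript, normalized to three housekeeping genes, after 48 h chemical exposure of HepaRG cells; 8-point half-log series, top 100 uM, 0.5% DMSO vehicle. Bidirectional curve fitting against DMSO baseline.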

[13] = read-out: Interleukin 6 Receptor (IL6R), IL6R (gene 3570); assay: LTEA_HepaRG_IL6R: Life Technologies and Expression Analysis (LTEA) Assay for Interleukin 6 Receptor (IL6R) using HepaRG (AID 2283510)
Outline: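 HepaRG, 48 h exposure, 8-pt half-log series, top 100 uM, 0.5% DMSO vehicle, duplicates. Read-out: TaqMan qRT-PCR of IL6R transcript, housekeeping-gene normalized. Gain or loss fitted relative to DMSO baseline.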

[14] = read-out: Potassium channel subfamily K member 1 (KCNK1), KCNK1 (gene 3775); assay: LTEA_HepaRG_KCNK1: Life Technologies and Expression Analysis (LTEA) Assay for Potassium channel subfamily K member 1 (KCNK1) using HepaRG (AID 2283511)
Outline: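 HepaRG, 48 h exposure, 8-pt half-log series top 100 uM, 0.5% DMSO vehicle, duplicates. Readout: KCNK1 transcript by qRT-PCR (Fluidigm array), housekeeping-normalized; bidirectional curve fit relative to DMSO baseline.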

[15] = read-out: Keratin 19 (KRT19), KRT19 (gene 3880); assay: LTEA_HepaRG_KRT19: Life Technologies and Expression Analysis (LTEA) Assay for Keratin 19 (KRT19) using HepaRG (AID 2283512)
Outline: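 KRT19 transcript levels, measured by Fluidigm qRT-PCR against three housekeeping genes, are fitted for gain or loss of signal relative to DMSO. Human HepaRG cells receive test chemicals (top 100 uM, half-log steps, 0.5% DMSO) for 48 hours.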

[16] = read-out: JUN Transcription Factor, JUN (gene 3725); assay: LTEA_HepaRG_JUN: Life Technologies and Expression Analysis (LTEA) Assay for JUN Transcription Factor using HepaRG (AID 2283513)
Outline: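 HepaRG, 48 h exposure, 8-pt half-log series top 100 uM, 0.5% DMSO, duplicate. JUN mRNA by qRT-PCR (Fluidigm), housekeeping-normalized (ACTB/GAPDH/POLR2A); bidirectional curve fit vs DMSO baseline.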

[17] = read-out: Lipase C (LIPC), LIPC (gene 3990); assay: LTEA_HepaRG_LIPC: Life Technologies and Expression Analysis (LTEA) Assay for Lipase C (LIPC) using HepaRG (AID 2283514)
Outline: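 HepaRG, 48 h exposure, 8-pt half-log series from 100 uM in 0.5% DMSO, duplicates. Readout: LIPC mRNA by Fluidigm qRT-PCR, housekeeping-normalized (ACTB/GAPDH/POLR2A). Gain or loss fitted bidirectionally against DMSO baseline.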

[18] = read-out: Lipoprotein lipase (LPL), LPL (gene 4023); assay: LTEA_HepaRG_LPL: Life Technologies and Expression Analysis (LTEA) Assay for Lipoprotein lipase (LPL) using HepaRG (AID 2283515)
Outline: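 HepaRG, 48 h exposure, 8-pt half-log dilutions from 100 uM, 0.5% DMSO vehicle, duplicates; qRT-PCR (Fluidigm array) of LPL mRNA vs housekeeping genes; bidirectional curve fit relative to DMSO baseline.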

[19] = read-out: MicroRNA 122 (MIR122), gene 406906; assay: LTEA_HepaRG_MIR122: Life Technologies and Expression Analysis (LTEA) Assay for MicroRNA 122 (MIR122) using HepaRG (AID 2283516); further: the transcript read is the microRNA miR-122
Outline: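 qRT-PCR read-out (TaqMan, Fluidigm array), normalized to three housekeeping genes; HepaRG cells dosed 48 h at 8 concentrations up to 100 uM in 0.5% DMSO, duplicate; gain or loss fitted against DMSO baseline.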

[20] = read-out: Glutathione S-transferase M3 (GSTM3), GSTM3 (gene 2947); assay: LTEA_HepaRG_GSTM3: Life Technologies and Expression Analysis (LTEA) Assay for Glutathione S-transferase M3 (GSTM3) using HepaRG (AID 2283501)
Outline: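 HepaRG, plated 48 h, then serum-free induction medium; test chemical 48 h, duplicate; 100 uM top, half-log x8, 0.5% DMSO. Read-out: GSTM3 mRNA (TaqMan qRT-PCR, Fluidigm array). Bidirectional fit vs DMSO.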

Measured: outcome

Sequence of Hypoxia-inducible factor 1-alpha (Homo sapiens) (Q16665 whole entry, looked up): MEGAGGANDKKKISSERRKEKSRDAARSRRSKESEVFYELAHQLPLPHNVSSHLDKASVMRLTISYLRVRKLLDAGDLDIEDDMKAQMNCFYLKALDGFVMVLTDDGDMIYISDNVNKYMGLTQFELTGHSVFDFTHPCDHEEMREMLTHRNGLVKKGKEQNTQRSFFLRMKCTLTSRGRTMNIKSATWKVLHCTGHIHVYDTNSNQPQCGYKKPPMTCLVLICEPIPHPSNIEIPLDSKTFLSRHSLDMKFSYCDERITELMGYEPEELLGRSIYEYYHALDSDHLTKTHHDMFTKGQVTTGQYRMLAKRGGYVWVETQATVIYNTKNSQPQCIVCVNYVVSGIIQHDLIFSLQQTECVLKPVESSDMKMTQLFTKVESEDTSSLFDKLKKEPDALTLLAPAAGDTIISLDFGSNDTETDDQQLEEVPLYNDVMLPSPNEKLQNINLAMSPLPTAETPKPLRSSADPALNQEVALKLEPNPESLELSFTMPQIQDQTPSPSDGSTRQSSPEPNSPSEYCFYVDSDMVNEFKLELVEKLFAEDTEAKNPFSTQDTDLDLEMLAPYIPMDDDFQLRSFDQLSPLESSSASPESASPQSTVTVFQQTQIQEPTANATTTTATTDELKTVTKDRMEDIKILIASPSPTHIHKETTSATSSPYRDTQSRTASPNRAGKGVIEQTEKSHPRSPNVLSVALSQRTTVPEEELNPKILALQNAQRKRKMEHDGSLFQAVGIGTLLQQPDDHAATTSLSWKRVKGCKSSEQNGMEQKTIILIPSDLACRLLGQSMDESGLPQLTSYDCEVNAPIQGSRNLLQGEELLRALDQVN

O=C(O)CC(O)(CC(=O)O)C(=O)O
not listed: [20]
inactive: all other assays above

C#CC(O)C(CC)CCCC (centres undefined)
not listed: [4]
inactive: all other assays above

O=C(O)c1cccnc1
not listed: [8] | [20]
inactive: all other assays above

COC(=O)CCCC(=O)OC
not listed: [14] | [20]
inactive: all other assays above

— PubChem BioAssay (EPA / NIEHS)
